About 980 (0.3%) of roughly 330,000 compounds were called active.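 Rule for the calls: active = percent response vs DMSO below 50%; inconclusive = fewer than 70 events counted for the yeast strain; inactive = the rest.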 The list comes from a sample in which actives are over-represented; it also holds similar structures and randomly drawn compounds.
Experiment: compounds altering RPL19A-GFP fluorescence, TOR branch – cell-based, S. cerevisiae, multiplex flow cytometry, MLPCN, primary screen (AID 2025);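 note: median channel GFP fluorescence of the barcoded RPL19A-GFP strain; ratio of sample median GFP to plate DMSO average so 100% = DMSO; lower means less RPL19A-GFP as with rapamycin TOR inhibition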
Conditions: S. cerevisiae RPL19A-GFP strain, 3 h, at 10 µM, active compounds read low

Compound	percent response vs DMSO
CC(C)COP(=O)(c1ccc(N(C)C)cc1)C(Nc1ccccc1)c1cccnc1 (stereo not drawn)	100% (inactive)
Cc1nc(C)c(C(=O)Nc2cccc(C)c2C)o1	98.6% (inactive)
Cc1noc(C)c1S(=O)(=O)NCCc1ccc(S(N)(=O)=O)cc1	95.7% (inactive)
CCOc1ccc(S(=O)(=O)N2CCC(c3ccccc3)CC2)cc1C(=O)O	99.8% (inactive)
Cc1cc2c(cc1C)N(Cc1ccccc1)C1=NCCCN12	101% (inactive)
CC1CCN(C(=O)CN(c2ccc(Oc3ccccc3)cc2)S(C)(=O)=O)CC1	100% (inactive)
Cc1ccc(SCc2cc(=O)[nH]c(N3CCCCC3)n2)cc1	97.5% (inactive)
CCCCNC(=O)c1cn(CC)c2cc(N3CCN(C(=O)c4ccco4)CC3)c(F)cc2c1=O	95.5% (inactive)
COc1cc(C(=O)NCCOC(=O)c2cccc(N(C)C)c2)cc(OC)c1OC	101% (inactive)
O=C(NNS(=O)(=O)Cc1ccccc1)c1ccc([N+](=O)[O-])cc1	44.4% [may fluoresce violet] (active)
Cc1ccc(SCC2=NNC(=O)C2)cc1	38.4% [may fluoresce violet] (active)
O=C1C=CC(=O)N1c1ccc(N2CCCCC2)cc1	64.6% (inactive)
COc1ccc(S(=O)(=O)N2CCOC2CNC(=O)C(=O)NCc2ccncc2)cc1C (stereo not drawn)	99.3% (inactive)
COc1cccc(NC(=O)CSc2nnc(Cc3ccc(OC)c(OC)c3)o2)c1	97.7% (inactive)
COc1ccc(CCNc2cc(N3CCN(C(=O)c4ccccc4OC)CC3)ccc2[N+](=O)[O-])cc1OC	19.6% [may fluoresce violet] (active)
COc1ccc(-c2nc3ccccc3n2CCC(C)C)cc1OC	98.3% (inactive)
COCCN(C(=O)CSCc1ccc(C)cc1)c1c(N)n(CC(C)C)c(=O)[nH]c1=O	93.3% (inactive)
COc1ccc(CN2CCCC(N3CCc4ccccc4C3)C2)c(O)c1 (stereo not drawn)	101% (inactive)
CCCC(NC(=O)c1ccco1)c1nc2ccccc2[nH]1 (stereo not drawn)	104% (inactive)
O=C(c1ccncc1)c1ccc([N+](=O)[O-])cc1	98.9% (inactive)
CCCOc1ccc(/C=N/NC(=O)C2CC2)c(OCCC)c1	101% (inactive)
C=CCOC(=O)C1=C(C)OC(N)=C(C#N)C1c1ccc(F)cc1 (stereo not drawn)	91.2% (inactive)

Compound	percent response vs DMSO
CCCN1CCN(C(=O)CCCNC(=O)c2ccc(Cl)cc2)CC1	98.3% (inactive)
CC(C)CCN1CCN=C1N(C)C	99.1% (inactive)
CCOc1ccccc1N1C(=O)CC(Sc2nccc(C)n2)C1=O (stereo not drawn)	101% (inactive)
O=C(Nc1ccc(Cl)cc1)Nc1nnc(/C=C/c2ccccc2)s1	97.4% (inactive)
CN(CC(=O)Nc1ccccc1Cl)C(=O)c1ccccc1SCC(=O)N1CCCC1	94.7% (inactive)
CCC(c1nnnn1Cc1ccco1)N(Cc1cc2cc(OC)ccc2[nH]c1=O)C1CCCCC1 (stereo not drawn)	39.1% [may fluoresce violet] (active)
COCC(C)OC(=O)c1c(N)n(CCCN2CCOCC2)c2nc3ccccc3nc12 (stereo not drawn)	27% [may fluoresce violet] (active)
CCOc1cc(N2CCOCC2)c(OCC)cc1NC(=O)c1cc(C)nc2ccccc12	101% (inactive)
CCOc1ncccc1C(=O)OCc1cn2cc(Cl)ccc2n1	45.3% [may fluoresce violet] (active)
COc1ccc(CNC(=O)C2CCN(C(=O)c3ccccc3)CC2)cc1	82.1% (inactive)
COc1ccccc1OCCNCC(O)COc1cccc2[nH]c3ccccc3c12 (stereo not drawn)	103% (inactive)
COc1ccc(CN2CC(C(=O)NCCc3ccc(Cl)cc3)CC2=O)cc1 (stereo not drawn)	32.5% [may fluoresce violet] (active)
COc1c(C)c2c(c(O)c1C/C=C(\C)CCC(=O)O)C(=O)OC2	39.1% [may fluoresce violet] (active)
CCOc1ncccc1C(=O)OCC(=O)N1c2ccccc2CC1C (stereo not drawn)	95.9% (inactive)
COc1ccc(/C(C)=N/NC(=O)c2ccc3nc[nH]c3c2)cc1	22.1% [may fluoresce violet] (active)
Cc1cccn2c(=O)c3cc(C(=O)NCC4CCCO4)c(=N)n(Cc4ccc(F)cc4)c3nc12 (stereo not drawn)	97.2% (inactive)
Cc1ccc(OCCCCN2CCCCC2)c(Br)c1	96.8% (inactive)
COc1ccc(CN2CC(C(=O)NCCN3CCN(c4ccccc4F)CC3)CC2=O)cc1 (stereo not drawn)	99.6% (inactive)
O=C(COc1ccc2c(c1)CCC2)N1CCN(c2ccc(F)cc2)CC1	95.3% (inactive)
O=C(Cn1[nH]c(=O)c2ccccc2c1=O)Nc1cccc(-c2nnc3n2CCCCC3)c1	17.9% [may fluoresce violet] (active)
Cc1ccc(C23CC4CC(CC(C(=O)NCC(=O)O)(C4)C2)C3)cc1	30% [may fluoresce violet] (active)
Cc1ccc(C)c(OCC(=O)N2CCN(C(=O)c3ccco3)CC2)c1	110% (inactive)

Compound	percent response vs DMSO
CSc1cccc(NC(=O)C2CCCN2S(=O)(=O)c2ccc3c(c2)CCC(=O)N3)c1 (stereo not drawn)	100% (inactive)
CCCCC(CC)CNC(=O)C(=O)C1C(=O)Nc2ccccc21 (stereo not drawn)	96.8% (inactive)
O=C(COc1ccccc1)Nc1cc2c3c(c1)CC(=O)N3CCC2	101% (inactive)
Cc1ccc(NC(=O)CCOc2ccccc2)cc1S(=O)(=O)Nc1ccccc1Cl	102% (inactive)
Cc1cccc(OCC(=O)NC2CC(C)(C)NC(C)(C)C2)c1	98.6% (inactive)
CC(C)(C)NC(=O)C(c1ccc(Cl)cc1)N(CCO)C(=O)c1snc(C(N)=O)c1N (stereo not drawn)	99.5% (inactive)
COC(=O)c1cc(C(=O)OCC(=O)Nc2cc(C)on2)cc([N+](=O)[O-])c1	41.7% [may fluoresce violet] (active)
CCOc1ccc(Br)cc1S(=O)(=O)Nc1ccc(C(=O)OC(C)C(=O)N(C)c2ccccc2)cc1 (stereo not drawn)	99.2% (inactive)
CN(NC(=O)C1CC(=O)N(c2ccccc2)C1)C1=NS(=O)(=O)c2ccccc21 (stereo not drawn)	102% (inactive)
CN(C)C(=O)c1cc(Br)ccc1Cl	95.1% (inactive)
CCCS(=O)(=O)Nc1ccc(-c2cn3c(n2)SCC3)cc1	40.4% [may fluoresce violet] (active)
C/C(=N\NS(=O)(=O)c1ccccc1)c1c(O)cc(C)oc1=O	105% (inactive)
OCc1nc(CO)n(Cc2ccccc2)n1	34.3% [may fluoresce violet] (active)
Nc1c(-c2ccccc2)nnn1Cc1ccccc1	93.1% (inactive)
COc1ccc([N+](=O)[O-])cc1NCC(=O)c1ccc(C)cc1	104% (inactive)
Cc1c(NC(=O)Nc2cccc([N+](=O)[O-])c2)c(=O)n(-c2ccccc2)n1C	102% (inactive)
O=C(CS(=O)(=O)c1cn(Cc2ccc(Cl)cc2)c2ccccc12)N1CCOCC1	91.2% (inactive)
CC(=O)c1c(C)c[nH]c1C	101% (inactive)
CCCCCC(O)c1cccc(OCc2ccc3ccccc3n2)c1 (stereo not drawn)	88.3% (inactive)
Cc1ccc(Cn2c(C)c3cnn(CC(=O)NCc4ccccn4)c(=O)c3c2C)cc1	99.3% (inactive)
COc1cc(CN2CCCC(C(=O)c3ccc(SC)cc3)C2)cc(Cl)c1O (stereo not drawn)	40.5% [may fluoresce violet] (active)
Cc1ccccc1S(=O)(=O)Cc1ccc(C(=O)NCCN2CCCCC2C)o1 (stereo not drawn)	34.3% [may fluoresce violet] (active)

Compound	percent response vs DMSO
Oc1ccc2ccc3cccc[n+]3c2c1	100% (inactive)
Cc1cc(NC(=O)COc2ccc([N+](=O)[O-])cc2)no1	105% (inactive)
O=C(c1cccc(Cl)c1)N1CCN(Cc2ccccc2)CC1	103% (inactive)
Cc1cc(N2CCOCC2)nc2ccc(NC(=S)N3CCN(Cc4ccccc4)CC3)cc12	105% (inactive)
O=C(C[C@H]1C/C=C\C[C@@H](NC(=O)OCC2c3ccccc3-c3ccccc32)C(=O)O[C@@H](c2ccccc2)CNC1=O)N[C@H](CO)Cc1ccccc1	101% (inactive)
O=C(O)c1ccc(COc2c(F)c(F)cc(F)c2F)o1	97% (inactive)
CC1(C)CC2CC(C)(CN2c2ncnc3ccc(Br)cc23)C1 (stereo not drawn)	105% (inactive)
O=C1N(c2ccc(Cl)cc2)C(c2ccc(Cl)cc2)N2CCCN12 (stereo not drawn)	95.4% (inactive)
Cn1ccs/c1=N\S(=O)(=O)c1ccc(C(C)(C)C)cc1	43.3% [may fluoresce violet] (active)
CCOc1ccc(C(C(=O)NC2CCCC2)N(C(=O)c2snc(C(N)=O)c2N)C2CCCC2)cc1 (stereo not drawn)	95.8% (inactive)
CCOC(=O)C1CCCN(C(=O)CSc2nnc3nc(C)cc(C)n23)C1 (stereo not drawn)	93.7% (inactive)
Nc1nc(SCc2cccc(Br)c2)n[nH]1	99.2% (inactive)
COc1ccc(-c2cn3cccnc3n2)cc1	98.9% (inactive)
CC(=O)C12CC(C)=C(C)CC1CC1C3CCC4=CC(=O)CCC4(C)C3CCC12C (stereo not drawn)	99.3% (inactive)
O=C1CSC(=S)N1c1ccc(Cl)c(Cl)c1	109% (inactive)
O=C(O)CSc1nccc2ccccc12	102% (inactive)
CCS(=O)(=O)Nc1ccc(C2=NN(C(C)=O)C(c3cccs3)C2)cc1 (stereo not drawn)	102% (inactive)
C=C1CCN([C@@H](Cc2ccccc2)C(=O)N2CCOCC2)S(=O)(=O)c2ccccc21	102% (inactive)
Cc1cc(OCC(=O)Nc2c(C)n(C)n(-c3ccccc3)c2=O)ccc1[N+](=O)[O-]	97.2% (inactive)
O=P(c1cccs1)(c1cccs1)c1cccs1	98.8% (inactive)
COc1cccc(C2SCC(=O)N2c2cccc(C)c2)c1OC (stereo not drawn)	49.7% [may fluoresce violet] (active)
CCOC(=O)c1c(CN(C)C)n(-c2ccccc2)c2cc(Br)c(O)cc12	98% (inactive)

— PubChem BioAssay AID2025 (NMMLSC, 2009)
